Compounds without any hit were thinned out: in the full panel of roughly 83,000, 20% have a hit.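 Assay: single dose, 48 h. Readout: percent growth (0 = no net growth; negative = cell death). Active: <10.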 A number with no mark means an inactive call. Activity calls are given as the source filed them.
System: OVCAR-3 ovarian
Assay: NCI-60 one-dose screen, 48 h (100 = growth as untreated, 0 = no growth, -100 = all killed)
Settings: 10 µM unless noted

| Structure (SMILES) | growth |
| --- | --- |
| CCOC(=O)C1=C(C)N=C2Sc3cccc(OC)c3N2[C@H]1c1ccccn1 | 107% |
| CNC(=O)c1cc(Oc2cccc3nc(Nc4ccc(Oc5ccccc5)cc4)ccc23)ccn1 | 72.7% |
| COc1ccc(-c2nc(N)ncc2Oc2ccccc2OC)c(O)c1 | -4.77% (active) |
| CSc1nc2ncncc2[nH]1 | 109% |
| Nc1c2c(c(O)c3c1=C(CO)C=N3)=NCCS2=O (stereo not given) | -51.5% (active) |
| CC(C)=CCc1cc2c(cc1O)C1=C(C(=O)C3=C(NCCS3(=O)=O)C1=O)C(C=C(C)C)O2 (stereo not given) | -0.915% (active) |
| CC/C=C\C[C@H]1C/C=C2/C(=O)C=C[C@@H]2C/C=C\CCCC(=O)O1 | -47.3% (active) |

System: HS 578T breast
Assay: as above
Settings: 10 µM

| Structure (SMILES) | growth |
| --- | --- |
| CO/C=C/C(=O)c1cc2cnc3c(=N)cc(NC(=O)C(C)C)c([nH]1)c23 | -6.02% (active) |
| Cc1cc2c(-c3nc4ccccn4c3Nc3cccc4ccccc34)c(O)c(O)cc2c(O)c1-c1c(C)cc2c(-c3nc4ccccn4c3Nc3cccc4ccccc34)c(O)c(O)cc2c1O | 39.7% |
| Cc1cc(N2CCOCC2)nc(N(CCNc2ccnc3cc(Cl)ccc23)Cc2cccs2)n1 | 5.37% (active) |
| CCCCCCCC(=O)SCC/C=C/[C@@H]1CC(=O)NCc2cc(ccn2)C2=N[C@@](C)(CS2)C(=O)N[C@@H](C(C)C)C(=O)O1 | -8.43% (active) |
| Cc1sc2c(c1C)c(=O)nc1c(-c3nc4ccccc4s3)n[nH]n12 | 93.3% |
| CC(C)(C)CC(C)(C)Nc1c(-c2c(O)c3ccccc3oc2=O)nc2c(Cl)cc(C(F)(F)F)cn12 | 103% |
| CCOc1cccc(/C=N/NC(=O)c2ccccc2Nc2ccnc(C(F)(F)F)c2)c1O | 39.2% |
| Cc1cc2c(-c3nc4ccccn4c3NC3CCCCC3)c(O)c(O)cc2c(O)c1-c1c(C)cc2c(-c3nc4ccccn4c3NC3CCCCC3)c(O)c(O)cc2c1O | 21.9% |
| C=CCC(=O)N[C@H](/C=C/C(=O)O)Cc1ccc(-c2cc(Cl)cc(Cl)c2)cc1 | 97% |
| CN1CCN(c2nc(NCCNc3ccnc4cc(Cl)ccc34)c3ccccc3n2)CC1 | 28.2% |
| C[C@@H](C[C@H](CCO)c1cc(C(F)(F)F)cc(C(F)(F)F)c1)c1ccc2ccccc2c1 | 106% |
| C=C1C(=O)O[C@H]2[C@H]1CC/C(Cn1cc(-c3cc(C)c(C)cc3C)nn1)=C\CC[C@@]1(C)O[C@@H]21 | 11.6% |
| COc1ccc2c(CCCc3ccc(Cl)cc3Cl)c3[n+](cc2c1OC)CCc1cc2c(cc1-3)OCO2 | 32.9% |
| CCN1CCN(c2cc(C)nc(N(CCCNc3ccnc4cc(Cl)ccc34)Cc3ccc4c(c3)OCO4)n2)CC1 | -27.1% (active) |
| O=C1CC(c2ccc(Cl)cc2)c2ncn(-c3cccc(Cl)c3)c2N1 (stereo not given) | 52.8% |
| Cc1ccccc1Nc1nc2nonc2nc1Nc1cccc(C)c1C | 72.6% |
| Fc1ccc(NCc2cn(-c3ccccc3)nc2-c2ccc(OCc3ccccc3)cc2)cc1Cl | 104% |
| CCCCCCCC(=O)SCC/C=C/[C@@H]1CC(=O)NCc2cccc(n2)C2=N[C@@](C)(CS2)C(=O)N[C@@H](C(C)C)C(=O)O1 | 15.4% |
| COC(=O)C1CCc2sc3ncnc(Nc4cn[nH]c4C(=O)Nc4ccc(CN5CCN(C)CC5)cc4)c3c21 (stereo not given) | -3.1% (active) |
| C=CC(=O)N(C)[C@H]1C[C@H]2OC(C)(C1OC)n1c3ccccc3c3c4c(c5c6ccccc6n2c5c31)C(=O)NC4 (stereo not given in full) | -14.9% (active) |
| Cc1cc(N(CCNc2ccnc3cc(Cl)ccc23)Cc2ccc3c(c2)OCO3)nc(N2CCN(C)CC2)n1 | 34.4% |
| CN1CCN(CCCOc2cccc3nc(Nc4ccc(Cl)c(C(F)(F)F)c4)ccc23)CC1 | 32.6% |
| Nc1c2c(c(O)c3c1=C(CO)C=N3)=NCCS2 | 5.57% (active) |
| Cc1cc(O)c2c(c1)C1OC(=O)CCCCCN1C1=C2C(=O)c2cccc(OC3CC(O)C(O)C(C)O3)c2C1=O (stereo not given) | 71.5% |
| CC1(C=O)NC(=O)NC1=O (stereo not given) | 104% |
| COc1ccc(Nc2ncccc2NC(=O)c2cn(Cc3cccc(Oc4ccccc4)c3)nn2)cc1 | 95.7% |
| OCCNC(=S)Nc1ccc(-c2nc(N3C[C@H]4CC[C@@H](C3)O4)c3cccn3n2)cc1 | -28.6% (active) |
| O=C(c1ccccc1)C(c1ccccc1)N1CCOCC1 (stereo not given) | 97% |

Source: PubChem BioAssay (NCI)
